Laboratory results from PubChem BioAssay (NCI).
Several values for one entry are separate records, joined by “and”; a condition that tells them apart may be missing. Identical values can stand only once. About 83,000 compounds went through this panel and 20% of them were active in at least one assay; those are over-represented in the sample as a whole.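 96-well plates, one dose, 48 hours. Percent growth reported; active if below 10.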 Activity calls are given as the source filed them.

System: SW-620 colon
Experiment: NCI-60 one-dose screen, 48 h (100 = growth as untreated, 0 = no growth, -100 = all killed)
Settings: 10 µM

Question: For `Cc1cc(C)c(N2C(=O)CC(Sc3ccccc3N)C2=O)c(C)c1` (centres undefined), which growth is on record?
Answer: 55.9% (inactive)

Question: With `COc1cc(N)ccc1Nc1c2ccccc2nc2ccccc12` as the compound, how does the growth read?
Answer: 4.74% (active)

Question: How did the growth turn out when `O=[N+]([O-])c1cc(S(=O)(=O)Nc2ccccc2)ccc1Cl` was run?
Answer: 105% (inactive)

Question: How did the growth turn out when `CCOC(=O)[C@]1(Br)CC[C@@]1(Br)C(=O)OCC` was run?
Answer: 76.2% (inactive)

Question: For `N#C/C(=C/N1C(=O)/C(=C/c2ccc([N+](=O)[O-])cc2)SC1=S)c1nc2ccccc2s1`, which growth is on record?
Answer: 87.8% (inactive)

Question: How did the growth turn out when `Cn1ncc2cc3c(Nc4ccc(Cl)cc4)cccc3nc21` was run?
Answer: 97.5% (inactive)

Question: `S=P(N1CC1)(N1CC1)N1CC1` was tested. Which growth did it give?
Answer: 110% (inactive) and 93.6% (inactive)

Question: Which growth does the source give for `O=C1c2cccc3cc([N+](=O)[O-])cc(c23)C(=O)N1CCN1CCCC1` here?
Answer: -4.97% (active)

Question: `N#CC(=C1C=CC(=NO)C=C1)c1ccccc1` was tested. Which growth did it give?
Answer: 1.65% (active)

Question: How did the growth turn out when `Cc1cc(N=C2C=CC(=[N+](C)C)C=C2)c(N)cc1N` was run?
Answer: 84.9% (inactive)

Question: With `CN(C)CCNc1cccc2sc3ccc(O)cc3c(=O)c12` as the compound, how does the growth read?
Answer: 24.5% (inactive)

Question: How did the growth turn out when `O=C(NC(=S)Nc1ccccn1)c1ccccc1` was run?
Answer: 96.1% (inactive)

Question: With `Cn1c2nc3ccccc3c-2nc2ccccc21` as the compound, how does the growth read?
Answer: 79% (inactive) and 90% (inactive)

Question: Which growth does the source give for `CCC(C)(c1ccc(O)c(C)c1)c1ccc(O)c(C)c1` here?
Answer: 111% (inactive)

Question: With `O=Nc1ccc(Nc2ccccc2)cc1` as the compound, how does the growth read?
Answer: 70.1% (inactive)

Question: How did the growth turn out when `O=c1[nH]cc(/C=N\Nc2ccccc2)c(=O)[nH]1` was run?
Answer: 46.6% (inactive)

Question: For `CN(C)c1ccc(/C=C/c2ccnc3ccccc23)cc1N`, which growth is on record?
Answer: 78.4% (inactive)

Question: For `COc1cccc(C(c2cc3c(cc2O)OCO3)N2CCOCC2)c1OC` (centres undefined), which growth is on record?
Answer: 102% (inactive)

Question: With `O=C1C=CC(=O)N1c1ccc(N2C(=O)C=CC2=O)cc1` as the compound, how does the growth read?
Answer: 112% (inactive)

Question: `CC(=O)O[C@H]1C(=O)[C@@]2(C)[C@H]([C@H](OC(=O)c3ccccc3)[C@]3(O)C[C@H](OC(=O)[C@H](O)[C@@H](NC(=O)c4ccccc4)c4ccccc4)C(C)=C1C3(C)C)[C@]1(OC(C)=O)CO[C@@H]1C[C@@H]2O` was tested. Which growth did it give?
Answer: 53.7% (inactive) and 53.5% (inactive)

Question: How did the growth turn out when `CCC(=O)Oc1ccc(/C=N/NC(N)=S)nc1` was run?
Answer: 49.5% (inactive)

Question: For `COc1ccc(C(C#N)=C2C=CC(=NO)C=C2)cc1`, which growth is on record?
Answer: 12.1% (inactive)

Question: For `CN(CC(=O)O)c1ccc(/C=C/c2ccnc3ccccc23)cc1`, which growth is on record?
Answer: 84.3% (inactive)

System: MCF7 breast
Experiment: as above
Settings: 10 µM

Question: How did the growth turn out when `Cc1cc(C)c(N2C(=O)CC(Sc3ccccc3N)C2=O)c(C)c1` (centres undefined) was run?
Answer: 31.7% (inactive)

Question: For `COc1cc(N)ccc1Nc1c2ccccc2nc2ccccc12`, which growth is on record?
Answer: 12.5% (inactive)

Question: Which growth does the source give for `O=[N+]([O-])c1cc(S(=O)(=O)Nc2ccccc2)ccc1Cl` here?
Answer: 84% (inactive)

Question: With `CCOC(=O)[C@]1(Br)CC[C@@]1(Br)C(=O)OCC` as the compound, how does the growth read?
Answer: 93.4% (inactive)

Question: How did the growth turn out when `N#C/C(=C/N1C(=O)/C(=C/c2ccc([N+](=O)[O-])cc2)SC1=S)c1nc2ccccc2s1` was run?
Answer: 60.7% (inactive)

Question: For `Cn1ncc2cc3c(Nc4ccc(Cl)cc4)cccc3nc21`, which growth is on record?
Answer: 86.8% (inactive)

Question: How did the growth turn out when `S=P(N1CC1)(N1CC1)N1CC1` was run?
Answer: 69.5% (inactive)

Question: For `O=C1c2cccc3cc([N+](=O)[O-])cc(c23)C(=O)N1CCN1CCCC1`, which growth is on record?
Answer: 1.22% (active)

Question: How did the growth turn out when `N#CC(=C1C=CC(=NO)C=C1)c1ccccc1` was run?
Answer: 8.32% (active)

Question: How did the growth turn out when `Cc1cc(N=C2C=CC(=[N+](C)C)C=C2)c(N)cc1N` was run?
Answer: 68.8% (inactive)

Question: With `CN(C)CCNc1cccc2sc3ccc(O)cc3c(=O)c12` as the compound, how does the growth read?
Answer: 27.8% (inactive)

Question: `O=C(NC(=S)Nc1ccccn1)c1ccccc1` was tested. Which growth did it give?
Answer: 24.3% (inactive)

Question: For `Cn1c2nc3ccccc3c-2nc2ccccc21`, which growth is on record?
Answer: 77.3% (inactive) and 67.5% (inactive)

Question: For `CCC(C)(c1ccc(O)c(C)c1)c1ccc(O)c(C)c1`, which growth is on record?
Answer: 111% (inactive)

Question: With `O=Nc1ccc(Nc2ccccc2)cc1` as the compound, how does the growth read?
Answer: 67.2% (inactive)

Question: For `O=c1[nH]cc(/C=N\Nc2ccccc2)c(=O)[nH]1`, which growth is on record?
Answer: 56.1% (inactive)

Question: How did the growth turn out when `CN(C)c1ccc(/C=C/c2ccnc3ccccc23)cc1N` was run?
Answer: 62.9% (inactive)

Question: Which growth does the source give for `COc1cccc(C(c2cc3c(cc2O)OCO3)N2CCOCC2)c1OC` (centres undefined) here?
Answer: 96.5% (inactive)

Question: Which growth does the source give for `O=C1C=CC(=O)N1c1ccc(N2C(=O)C=CC2=O)cc1` here?
Answer: 97% (inactive)

Question: Which growth does the source give for `CC(=O)O[C@H]1C(=O)[C@@]2(C)[C@H]([C@H](OC(=O)c3ccccc3)[C@]3(O)C[C@H](OC(=O)[C@H](O)[C@@H](NC(=O)c4ccccc4)c4ccccc4)C(C)=C1C3(C)C)[C@]1(OC(C)=O)CO[C@@H]1C[C@@H]2O` here?
Answer: 15.4% (inactive) and 15.3% (inactive)

Question: Which growth does the source give for `CCC(=O)Oc1ccc(/C=N/NC(N)=S)nc1` here?
Answer: 22.5% (inactive)

Question: For `COc1ccc(C(C#N)=C2C=CC(=NO)C=C2)cc1`, which growth is on record?
Answer: 14.1% (inactive)

Question: How did the growth turn out when `CN(CC(=O)O)c1ccc(/C=C/c2ccnc3ccccc23)cc1` was run?
Answer: 31.8% (inactive)

System: HCT-116 colon
Experiment: as above
Settings: 10 µM

Question: Which growth does the source give for `Cc1cc(C)c(N2C(=O)CC(Sc3ccccc3N)C2=O)c(C)c1` (centres undefined) here?
Answer: 79.2% (inactive)

Question: For `COc1cc(N)ccc1Nc1c2ccccc2nc2ccccc12`, which growth is on record?
Answer: -88.5% (active)

Question: How did the growth turn out when `O=[N+]([O-])c1cc(S(=O)(=O)Nc2ccccc2)ccc1Cl` was run?
Answer: 92.1% (inactive)

Question: For `CCOC(=O)[C@]1(Br)CC[C@@]1(Br)C(=O)OCC`, which growth is on record?
Answer: 88.9% (inactive)

Question: With `N#C/C(=C/N1C(=O)/C(=C/c2ccc([N+](=O)[O-])cc2)SC1=S)c1nc2ccccc2s1` as the compound, how does the growth read?
Answer: 85.9% (inactive)

Question: How did the growth turn out when `Cn1ncc2cc3c(Nc4ccc(Cl)cc4)cccc3nc21` was run?
Answer: 85.6% (inactive)

Question: How did the growth turn out when `S=P(N1CC1)(N1CC1)N1CC1` was run?
Answer: 95.9% (inactive) and 73.8% (inactive)

Question: With `O=C1c2cccc3cc([N+](=O)[O-])cc(c23)C(=O)N1CCN1CCCC1` as the compound, how does the growth read?
Answer: -37.6% (active)

Question: How did the growth turn out when `N#CC(=C1C=CC(=NO)C=C1)c1ccccc1` was run?
Answer: -47.8% (active)

Question: For `Cc1cc(N=C2C=CC(=[N+](C)C)C=C2)c(N)cc1N`, which growth is on record?
Answer: 82.2% (inactive)

Question: How did the growth turn out when `CN(C)CCNc1cccc2sc3ccc(O)cc3c(=O)c12` was run?
Answer: 25.3% (inactive)

Question: For `O=C(NC(=S)Nc1ccccn1)c1ccccc1`, which growth is on record?
Answer: 87.9% (inactive)

Question: With `Cn1c2nc3ccccc3c-2nc2ccccc21` as the compound, how does the growth read?
Answer: 92.7% (inactive) and 80.9% (inactive)

Question: For `CCC(C)(c1ccc(O)c(C)c1)c1ccc(O)c(C)c1`, which growth is on record?
Answer: 94% (inactive)

Question: `O=Nc1ccc(Nc2ccccc2)cc1` was tested. Which growth did it give?
Answer: 78.4% (inactive)

Question: Which growth does the source give for `O=c1[nH]cc(/C=N\Nc2ccccc2)c(=O)[nH]1` here?
Answer: 57% (inactive)

Question: How did the growth turn out when `CN(C)c1ccc(/C=C/c2ccnc3ccccc23)cc1N` was run?
Answer: 49.3% (inactive)

Question: With `COc1cccc(C(c2cc3c(cc2O)OCO3)N2CCOCC2)c1OC` (centres undefined) as the compound, how does the growth read?
Answer: 102% (inactive)

Question: `O=C1C=CC(=O)N1c1ccc(N2C(=O)C=CC2=O)cc1` was tested. Which growth did it give?
Answer: 98.3% (inactive)

Question: How did the growth turn out when `CC(=O)O[C@H]1C(=O)[C@@]2(C)[C@H]([C@H](OC(=O)c3ccccc3)[C@]3(O)C[C@H](OC(=O)[C@H](O)[C@@H](NC(=O)c4ccccc4)c4ccccc4)C(C)=C1C3(C)C)[C@]1(OC(C)=O)CO[C@@H]1C[C@@H]2O` was run?
Answer: 11.9% (inactive) and 8.9% (active)

Question: How did the growth turn out when `CCC(=O)Oc1ccc(/C=N/NC(N)=S)nc1` was run?
Answer: 42% (inactive)

Question: `COc1ccc(C(C#N)=C2C=CC(=NO)C=C2)cc1` was tested. Which growth did it give?
Answer: -37.2% (active)

Question: How did the growth turn out when `CN(CC(=O)O)c1ccc(/C=C/c2ccnc3ccccc23)cc1` was run?
Answer: 89.4% (inactive)
